The text below walks through data of PubChem BioAssay (Tox21).

Unmarked numbers belong to inactive results. Active and inactive are the calls of the source. The call rests on the fitted dose curve; in most records, active means well fitted activation curve with a large enough effect in the repeat runs; inconclusive means weak or mixed curves; inactive means flat fitted curve, though single readings scatter.
On the % scale 0 is the no-effect control and ±100 the full control effect.

Chain of KiSS-1 receptor (Homo sapiens) (Q969F8 whole entry, looked up): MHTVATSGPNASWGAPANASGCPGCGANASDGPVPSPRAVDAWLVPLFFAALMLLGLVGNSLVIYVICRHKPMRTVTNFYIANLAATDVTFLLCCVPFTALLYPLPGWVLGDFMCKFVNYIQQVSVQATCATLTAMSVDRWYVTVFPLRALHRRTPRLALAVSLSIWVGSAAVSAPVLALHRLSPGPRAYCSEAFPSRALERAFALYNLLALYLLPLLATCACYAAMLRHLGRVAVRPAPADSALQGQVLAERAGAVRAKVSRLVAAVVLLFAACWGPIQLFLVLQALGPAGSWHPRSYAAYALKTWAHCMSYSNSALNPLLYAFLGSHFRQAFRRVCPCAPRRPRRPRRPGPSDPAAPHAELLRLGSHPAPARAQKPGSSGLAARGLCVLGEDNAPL

In this assay the target is KiSS-1 receptor (Homo sapiens) (UniProt Q969F8). The assay can be described thus: Human kisspeptin (KISS1R) small molecule agonists, calcium flux assay in KISS1R-HEK293 cells (AID 1920064). The settings on record: KISS1R-HEK293, calcium flux fluorescence, agonist; series mostly up to 76.8 µM; activation: at the top concentration. The source says:
National Center for Advancing Translational Sciences [NCATS]
Division of Preclinical Innovation [DPI]
U.S. Environmental Protection Agency [EPA]
National Institutes of Environmental Health Sciences [NIEHS]
National Toxicology Program [NTP]
U.S. Food and Drug Administration [FDA]
Kisspeptin and its receptor KISS1R play key roles in mammalian reproduction due to their involvement in the onset of puberty and control of the hypothalamic-pituitary-gonadal axis such as regulates GnRH release from the hypothalamus. The kisspeptin/KISS1R system also plays a direct role in peripheral organs (including the ovary, testis, uterus, and placenta) and is implicated in reproductive diseases such as miscarriage and polycystic ovary syndrome (PCOS). Abnormal KISS1R activity is associated with abnormal puberty, infertility, endometriosis, and hormone-dependent tumors. The KISS1 receptor (KISS1R, also called GPR54), a G-protein-coupled receptor (GPCR), acts (through phospholipase C) to increase intracellular inositol trisphosphate and then release intracellular calcium stores. Cell-based KISS1R-HEK293 assay is using HEK293 cells that have been genetically engineered to express the human KISS1R, which activity can be measured by calcium signaling. A compound/drug can activate (agonist) KISS1R that can be monitored by levels of intracellular calcium.
KISS1R-HEK293 cells developed by Codex Corp contain human KISS1R gene, which was stably integrated into HEK 293 cells. The compound activation can be detected by fluorescence intensity via calcium flux assay. This cell line has been used to screen the Tox21 10K compound library to identify agonists of KISS1R.
KISS1R-Hek293 cells were dispensed at 1500 cells/4uL/well in 1536-well black wall/clear bottom plates using a multidrop dispenser. After the assay plates were incubated at a 37 C/5% CO2 incubator for 18 hours, 4 microL of Calcium Dye Solution was added to each well. The plates were incubated at 37 C for 1 hour. And then 23 nL of compounds dissolved in DMSO, positive controls, or DMSO only was transferred to the assay plate by a pin tool station. The fluorescence intensity in the plates was measured using FDSS 7000EX kinetic plate reader with a filter set of Ex/Em=480/540 for 3 min at 1 sec intervals. Each test compound was measured at 15 concentrations and in triplicates.
`CC(C)C(=O)c1ccccc1`: the “activation” value is 1.08%. On the same count and under the same terms, to `CCCCCCCCCCCCCC` belongs -1.36%; to `O=c1[nH]c(=O)c2cn[nH]c2[nH]1`, -2.44%. The same measure, in the same setting: to `CCCCN(CCO)CCO` belongs 0.338%; to `CCCCCCN`, 3.7%. Turning to `c1ccc(Nc2cccc3ccccc23)cc1`, the Potency result was “inactive”. Turning to `CCCc1c2oc(C(=O)O)cc(=O)c2cc2c(=O)cc(C(=O)O)n(CC)c12`, the “activation” value was -0.267% [at 35.3 µM]. On the same count and under the same terms, in the case of `COc1ccccc1C=O` it was -4.9%; in that of `O=C(O)CCC(=O)Nc1ccc(S(=O)(=O)Nc2nccs2)cc1`, -2.68% [at 35.3 µM]. On to `C=CC(C)(O)CCC=C(C)C` (stereo not given), for which the Potency result is “inactive”.

`O=c1oc2c(O)c(O)cc3c(=O)oc4c(O)c(O)cc1c4c23`: the activation was -1.64% [at 15.8 µM]. Consider `CNCCCC12CCC(c3ccccc31)c1ccccc12`, for which the Potency entry is “inactive”. As to `Oc1ccccc1O`, the Potency result is “inactive”. Regarding `Oc1cc(O)c2c(c1)O[C@H](c1ccc(O)c(O)c1)[C@H](O)C2`, the “activation” value is -0.65% [at 35.3 µM]. Regarding `CC(C)OC(=O)C(O)(CC(=O)O)CC(=O)O`, the “activation” value was -0.0142%.

Consider `Clc1cc(Cl)c(Cl)c(Cl)c1Cl`, for which the “activation” value is -1.54%. Consider `CCOC(=O)c1ccc(OCCN2C[C@H](O)[C@@H](O)[C@H](O)[C@H]2CO)cc1`, for which the “activation” value is -0.401% [at 35.3 µM]. Turning to `C=CC(C)(CCC=C(C)C)OC(=O)CC` (stereo not given), the “activation” value is 2.41%. Still for that read-out and setting: in the case of `O=C(O)c1ccc([N+](=O)[O-])cc1` it was 4.11%. Same read-out and setting: to `C=C(C)C(=O)OCCC(C)OC(=O)C(=C)C` (stereo not given) belongs 0.113%; to `Cc1cccc(N)n1`, 0.405%. With `c1ccc2c(c1)Oc1ccccc1S2`, the Potency result is “inactive”.

Consider `OC1(c2ccc(Cl)cc2)CCNCC1`, for which the “activation” value is 10.6% [at 35.3 µM].

With `Cc1cc(C)c(C)c(O)c1`, the “activation” value was 2.02%. Take `COCCOCCOCCOCCOCCO`: the “activation” value is 3.01%.

With `O=c1[nH]cnc2c1ncn2[C@@H]1O[C@H](CO)[C@@H](O)[C@H]1O`, the “activation” value is 1.59% [at 35.3 µM]. Regarding `O=C(c1ccccc1)C1(O)CCCCC1`, the “activation” value was -2.5%.

Regarding `CC(O)C(CO)C(C)O` (stereo not given), the “activation” value is -2.45%. Same read-out and setting: to `CCOc1ccccc1OCC` belongs -2.21%; to `CN1C(CCl)Nc2cc(Cl)c(S(N)(=O)=O)cc2S1(=O)=O` (stereo not given), 2.21% [at 35.3 µM]. As to `COc1cccc(OC)c1C(=O)N[C@@H]1C(=O)N2[C@@H]1SC(C)(C)[C@@H]2C(=O)O`, the “activation” value is -0.342% [at 35.3 µM]. The same measure, in the same setting: in the case of `O=C(CCCN1CCC(O)(c2cccc(C(F)(F)F)c2)CC1)c1ccc(F)cc1` it was 0.395% [at 35.3 µM]. `Cc1cccc(Nc2ccccc2C(=O)O)c1C`: the Potency entry was “inactive”. `OC[C@H]1O[C@H](O[C@H]2O[C@H](CO)[C@@H](O)[C@H](O)[C@H]2O)[C@H](O)[C@@H](O)[C@@H]1O`: the “activation” value is -1.93%.

On to `Cc1cc(CCC(=O)OCCOCCOCCOC(=O)CCc2cc(C)c(O)c(C(C)(C)C)c2)cc(C(C)(C)C)c1O`, for which the “activation” value is 3.92%. Still for that read-out and setting: in the case of `CCC(=O)O[C@@H]1C[C@H]2CC[C@]1(C)C2(C)C` it was -0.37%; in that of `[Cl][Eu]([Cl])[Cl]`, -1.35%; in that of `CC(=O)c1ccccc1N`, 2.73%. Turning to `CN(C1CCCCC1)S(=O)(=O)c1ccccc1N`, the “activation” value was -2.31%. `CCN(CC)CCNC(=O)c1ccc(N)cc1`: the Potency result was “inactive”.
